# Source: PubChem BioAssay
# A selection: hits, their analogues and other compounds. The true share with any hit is near 4.1%.
# DAX1 inh-1 – blocks DAX1 repression of SF-1 activated StAR promoter; AID 652010; inhibition, % at 6.8 µM; hit rate 1.1% among 370,000; HEK293T StAR-luciferase reporter, SF-1/DAX-1 repression relief;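 active = inhibition above the mean over all tested compounds plus 3 SD, cut at about 3.6% in these data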;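 note: 0% = DAX-1 cells with DMSO and 100% = cells lacking DAX-1 with DMSO; higher inhibition means more luminescence from relief of DAX-1 repression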
# ssDAF-12 act – activators of S. stercoralis DAF-12 nuclear receptor; hit rate 1% among 370,000; activation, % at 6.8 µM; HEK293 ssDAF-12/GRIP1 lit1-tk-luc reporter, luminescence; % of 3 µM dafachronic acid response;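 active = activation above the mean over all tested compounds plus 3 SD, cut at about 0.9% in these data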;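 note: 0% = DMSO-only wells and 100% = 3 µM delta7-dafachronic acid wells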
# hgDAF12 agonist – agonists of H. glycines DAF-12 nuclear receptor | hit rate 1.8% among 370,000 | HEK293 GAL4-hgDAF12 UAS-luciferase reporter, agonist luminescence; normalized to butyrate control | activation, % at 6.8 µM;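 active = activation above a cutoff set at the mean of all screened compounds plus 3 SD, cut at about 10% in these data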;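 note: 0% = DMSO wells and 100% = sodium butyrate wells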
# DAX1 inh-2 – inhibits human nuclear receptor DAX1; P51843; HEK293 Gal4-DAX1 luciferase reporter, luminescence; inhibition, % at 6.75 µM; hit rate 0.99% among 340,000; AID 504766;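 active = inhibition above the mean over all tested compounds plus 3 SD, cut at about 4.2% in these data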;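 note: 0% = DAX1-transfected cells with DMSO and 100% = empty-vector control cells with DMSO; inhibition shows as a rise in luminescence from relieved DAX1 repression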
# hcDAF-12 act – activates DAF-12 receptor from parasite H. contortus | HEK293 hcDAF-12 lit1-tk-luc reporter, luminescence; 0% DMSO, 100% Δ7-dafachronic acid | activation, % at 6.8 µM | hit rate 1.4% among 370,000 | AID 652067;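 active = activation above the mean of all tested compounds plus 3 SD, cut at about 5.5% in these data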;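 note: 100% = response to 3 µM Δ7-dafachronic acid high control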
# DAX1 conf – NR0B1 (human) inhibition, confirmation; shares compounds with DAX1 inh-1; HEK293T StAR-promoter luciferase reporter, SF-1/DAX-1 repression; inhibition, % at 6.8 µM; hit rate 87% among 2,400;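 active = inhibition above the average of every tested compound plus 3 SD, cut at about 3.8% in these data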;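 note: 0% = DAX-1 cells with DMSO and 100% = no DAX-1 control cells with DMSO; active compounds raise luminescence by relieving repression of the StAR reporter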
# Target sequence (P51843 whole entry, looked up): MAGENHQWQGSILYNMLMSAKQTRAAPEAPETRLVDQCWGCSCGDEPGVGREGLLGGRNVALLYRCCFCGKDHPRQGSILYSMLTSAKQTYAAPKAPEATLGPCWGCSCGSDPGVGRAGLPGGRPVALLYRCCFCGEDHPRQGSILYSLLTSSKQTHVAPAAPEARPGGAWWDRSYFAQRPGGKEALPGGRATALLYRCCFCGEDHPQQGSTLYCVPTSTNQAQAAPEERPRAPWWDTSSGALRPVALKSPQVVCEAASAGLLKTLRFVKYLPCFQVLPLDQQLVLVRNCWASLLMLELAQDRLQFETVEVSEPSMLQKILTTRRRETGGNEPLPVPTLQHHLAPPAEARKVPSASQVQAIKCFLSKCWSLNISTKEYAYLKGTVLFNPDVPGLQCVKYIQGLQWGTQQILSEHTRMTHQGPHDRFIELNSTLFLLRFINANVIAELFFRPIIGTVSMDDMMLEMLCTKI
# SF1 AF2mut Luc – counter-screen for DAX1 inhibitors: nonselective inhibitors with SF-1 AF2 mutant; shares compounds with DAX1 inh-1; HEK293 StAR-luciferase, luminescence; inhibition, % at 6.8 µM; hit rate 78% among 2,400; AID 652136;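 active = inhibition above the mean of all tested compounds plus 3 SD, cut at about 3% in these data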;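 note: 0% = DAX-1 transfected cells with DMSO and 100% = cells without DAX-1 with DMSO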
# LXR ag – LXR-beta agonism as hcDAF-12 counter-screen; shares compounds with hcDAF-12 act; 3,400 tested, under 10 active; HEK293 Gal4-LXR tk-luc reporter, luminescence, 24 h; normalized: DMSO 0%, positive control 100%; activation, % at 6.8 µM;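 active = mean percent activation of the reporter above a cutoff set as the average over tested compounds plus their standard deviation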
# hcDAF12 conf – hcDAF-12 agonism, confirmation assay; shares compounds with hcDAF-12 act; HEK293 hcDAF-12 lit1-tk-luc reporter, luminescence; % of Δ7-dafachronic acid response; activation, % at 6.8 µM; hit rate 61% among 3,400;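 active = mean activation across triplicate tests above the threshold derived from the earlier primary screen, cut at about 5.5% in these data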;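 note: 0% = DMSO only wells and 100% = 3 µM Δ7-dafachronic acid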
# hgDAF12 conf – hgDAF-12 agonism, confirmation assay | activation, % at 6.8 µM | shares compounds with hgDAF12 agonist | hit rate 80% among 3,300 | HEK293 GAL4-hgDAF12 luciferase reporter, agonist mode; percent of butyrate response;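 active = mean activation over triplicate wells above the hit cutoff derived from the earlier primary screen, cut at about 11% in these data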;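 note: 0% = DMSO low control and 100% = 2 mM sodium butyrate high control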
# LXRb DAF12 ctr – activates human LXR-beta, counter-screen for DAF-12 agonists. shares compounds with hgDAF12 agonist. HEK293 Gal4-LXR luciferase reporter, 24 h. activation, % at 6.8 µM. 3,300 tested, under 10 active;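 active = mean activation of the triplicate above a set limit carried over from the primary screen, none filed active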
# * marks the source's active call; other numbers are inactive results; / = no result given.
SMILES,DAX1 inh-1,ssDAF-12 act,hgDAF12 agonist,DAX1 inh-2,hcDAF-12 act,DAX1 conf,SF1 AF2mut Luc,LXR ag,hcDAF12 conf,hgDAF12 conf,LXRb DAF12 ctr
Cn1cccc1C(=O)C(=O)Nc1ccc(F)c(F)c1,4.9*,1.8*,15*,4,5,9.1*,7.7*,/,/,16*,1
O=C(Nc1nc(-c2ccc3c(c2)OCCO3)cs1)c1ccco1,12*,1,14*,1,10.0*,11*,7.0*,1,4,17*,1
FC(F)(F)c1cc(Cl)c2nc(-c3ccccc3)cn2c1,6.6*,2.8*,20*,3,18*,15*,7.4*,2,17*,23*,1
C[C@H]1COc2cc(N3CCCC3)ccc2S(=O)(=O)N1,-1,-1,0,/,2,/,/,/,/,/,/
O=S(=O)(Nc1ccc2oc(-c3ccccc3)nc2c1)c1ccccc1,0,-2,3,-2,-1,/,/,/,/,/,/
COc1ccc(C(=O)/C=C/Nc2ccccn2)c(OC)c1,3,1,9,/,3,/,/,/,/,/,/
Cc1nc(NCc2ccco2)c2c(C)c(C)sc2n1,-3,-3,-8,-3,-4,/,/,/,/,/,/
O=C(Nc1nsc(-c2ccccc2)n1)c1cccs1,4.5*,1,15*,0,3,7.9*,4.5*,/,/,16*,1
C/C(=N/NC(=O)c1ccoc1C)c1cccc(NC(=O)C2CC2)c1,6.1*,1.0*,16*,1,7.3*,1,0,0,0,0,0
COc1ccc(OCc2cc(C(=O)N3CCOCC3)no2)c(Cl)c1,7.4*,0,13*,0,3,9.8*,7.5*,/,/,15*,1
Nc1cccc(-c2nc3cc(S(=O)(=O)c4ccc5oc(-c6cccc(N)c6)nc5c4)ccc3o2)c1,0,-2,-2,0,-1,/,/,/,/,/,/
Cn1cccc1C(=O)C(=O)Nc1cc(Cl)cc(Cl)c1,1,0,4,0,-1,/,/,/,/,/,/
N/C(=N\OC(=O)c1ccc2ccccc2c1)c1ccccc1Cl,8.8*,0,14*,2,4,1,3.5*,/,/,13*,0
O=C(CNC(=O)N1CC(=O)Nc2ccccc21)Nc1ccccc1,3,0,6,1,3,/,/,/,/,/,/
Cc1ccc2oc(-c3cccc(N)c3)nc2c1,6.4*,2.5*,23*,0,14*,16*,8.2*,1,10*,23*,1
CC(C)(C)C(c1nc2ccccc2[nH]1)n1c(-c2cccc(S(C)(=O)=O)c2)nc2ccccc21 (stereo not drawn),16*,0,16*,/,3,7.7*,9.5*,/,/,12*,0
CCn1c(C)cc(C(=O)CSc2nnnn2C2CCCC2)c1C,9.6*,0,13*,3,3,13*,7.4*,/,/,17*,1
C#CCOC(=O)C[N+](C)(C)C/C=C/c1ccccc1,0,-1,-1,1,0,/,/,/,/,/,/
Cn1cccc1C(=O)C(=O)Nc1ccc(Cl)cc1,5.1*,1.4*,14*,0,11*,15*,9.2*,2,8.6*,20*,1
COc1ccccc1NC(=S)N/N=C/c1cccc(C)c1,1,-1,7,1,0,/,/,/,/,/,/
CCn1cnc2cc(NCc3nc4ccccc4n3C)ccc21,5.9*,1.1*,18*,0,15*,10*,4.8*,1,7.5*,13*,1
Cc1nn(-c2ccccc2)c(Cl)c1/C=N/Nc1nc2ccccc2[nH]1,4.8*,1.4*,24*,2,9.5*,18*,6.3*,2,7.8*,22*,1
Cc1ccc(Cn2ncc3c(NCCN(C)C)ncnc32)cc1,0,-1,-1,0,-2,/,/,/,/,/,/
CC(=O)Nc1ccc2oc(-c3ccccc3Br)nc2c1,5.5*,0,15*,0,8.3*,13*,4.7*,1,4,16*,1
N#C/C(=N\Nc1ccc([N+](=O)[O-])cc1)C(=N)N1CCOCC1,0,0,4,4,0,/,/,/,/,/,/
SMILES,DAX1 inh-1,ssDAF-12 act,hgDAF12 agonist,DAX1 inh-2,hcDAF-12 act,DAX1 conf,SF1 AF2mut Luc,LXR ag,hcDAF12 conf,hgDAF12 conf,LXRb DAF12 ctr
CC(C)NC(=O)c1cc(C2CCCCN2C(=O)c2ccccc2)on1 (stereo not drawn),0,-1,1,/,1,/,/,/,/,/,/
CC(C)CC(=O)Nc1ccc(-c2nc3ccccc3c(=O)[nH]2)cc1,5.0*,0,16*,2,3,17*,7.6*,/,/,21*,1
Nc1cccc(-c2cn3cc(C(F)(F)F)cc(Cl)c3n2)c1,5.3*,2.1*,14*,1,12*,13*,7.6*,1,9.1*,18*,1
Cc1ccc(/C=C(\C#N)C(=O)Nc2ccccn2)o1,11*,1,18*,3,3,10*,7.6*,/,/,13*,1
COc1ccc(-c2ncncc2-c2ccccc2)c(O)c1,0,-1,3,1,-2,/,/,/,/,/,/
O=C(CCNC(=O)N1CC(=O)Nc2ccccc21)Nc1cccc(Cl)c1,2,0,7,2,4,/,/,/,/,/,/
COc1ccccc1C(=O)NC1CCCCN(Cc2cccc(F)c2)C1=O (stereo not drawn),-1,-1,3,/,-3,/,/,/,/,/,/
COc1ccc(C2C3=C(CC(C)(C)CC3=O)Nc3c2c(=O)[nH]c(=O)n3Cc2ccccc2)cc1OC (stereo not drawn),0,0,0,0,3,/,/,/,/,/,/
COc1ccc(C(=O)NCCNc2ccccc2[N+](=O)[O-])cc1,8.0*,0,19*,4,4,14*,6.7*,/,/,15*,1
O=C(Nc1ccccc1)c1ccc2ccccc2n1,5.4*,1.9*,19*,5.6*,18*,13*,9.8*,1,16*,22*,1
